Screen size: about 390,000 compounds; about 17,000 (4.4%) were called active. About 8% were inconclusive and are not listed. Calls follow the shape of the dose curve; as a rule, active = well fitted inhibition curve with a large enough effect; inconclusive = small, poorly fitted or top-dose-only effect; inactive = no such curve, though single readings can be large or run the other way. The sample as a whole holds a higher share of actives than the screen did.
% is scaled to controls: 0 for no effect and ±100 for the full control effect; potency is read from the fitted curve at half-maximal effect.

Lysine-specific demethylase 4A (Homo sapiens), sequence (O75164 whole entry, looked up, the tested form may be a part): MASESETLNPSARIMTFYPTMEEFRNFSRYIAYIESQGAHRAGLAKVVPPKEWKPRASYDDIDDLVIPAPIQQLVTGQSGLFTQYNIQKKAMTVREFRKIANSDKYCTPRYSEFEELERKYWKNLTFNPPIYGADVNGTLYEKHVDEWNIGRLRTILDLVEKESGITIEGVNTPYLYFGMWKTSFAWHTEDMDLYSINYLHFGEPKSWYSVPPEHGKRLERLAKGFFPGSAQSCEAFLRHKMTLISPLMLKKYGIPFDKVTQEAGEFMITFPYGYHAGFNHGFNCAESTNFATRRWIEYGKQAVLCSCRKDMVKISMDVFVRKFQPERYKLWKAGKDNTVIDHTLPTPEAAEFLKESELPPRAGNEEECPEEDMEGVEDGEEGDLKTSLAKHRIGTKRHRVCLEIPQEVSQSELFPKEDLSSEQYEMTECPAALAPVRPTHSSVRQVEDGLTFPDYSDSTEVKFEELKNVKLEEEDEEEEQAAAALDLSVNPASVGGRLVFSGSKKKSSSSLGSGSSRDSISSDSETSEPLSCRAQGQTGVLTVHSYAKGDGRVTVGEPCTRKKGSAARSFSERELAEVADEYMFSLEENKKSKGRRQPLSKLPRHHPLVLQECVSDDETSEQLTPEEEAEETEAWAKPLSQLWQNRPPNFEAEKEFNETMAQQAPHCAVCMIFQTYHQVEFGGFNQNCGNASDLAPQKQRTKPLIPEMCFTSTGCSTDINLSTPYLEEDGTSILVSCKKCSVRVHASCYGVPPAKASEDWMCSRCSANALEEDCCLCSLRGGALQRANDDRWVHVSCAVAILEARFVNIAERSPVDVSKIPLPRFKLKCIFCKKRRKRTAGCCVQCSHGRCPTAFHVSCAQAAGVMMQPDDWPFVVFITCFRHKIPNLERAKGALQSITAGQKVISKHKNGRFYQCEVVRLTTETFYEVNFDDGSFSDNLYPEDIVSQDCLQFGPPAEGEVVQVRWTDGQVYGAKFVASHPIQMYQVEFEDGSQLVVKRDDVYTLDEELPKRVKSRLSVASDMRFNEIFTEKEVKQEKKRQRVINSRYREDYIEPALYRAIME

This assay addresses Lysine-specific demethylase 4A (Homo sapiens) (UniProt O75164). Nature of the assay: qHTS Assay for Inhibitors of JMJD2A-Tudor Domain. Also: nearly all actives have a fitted effect of over 50% in size. The conditions noted are these: AlphaScreen JMJD2A-Tudor / H3K4me3 peptide binding; series mostly up to 114 µM; activity change, negative = inhibition: at the top concentration. For orientation: qHTS replaces the single test concentration by a dilution series.
Take `CCN(CCCNC(=O)c1c(C)oc2ncn(CC(C)C)c(=O)c12)Cc1ccccc1`: the “activity change, negative = inhibition” value is -0.647% (inactive).

Take `CCOC(=O)c1c(N)n(-c2cccc(C)c2C)c2nc3ccccc3nc12`: the “activity change, negative = inhibition” value was -12.1% (inactive).

Regarding `Nc1ccc(S(=O)(=O)NC(=O)c2ccccc2)cc1`, the “activity change, negative = inhibition” value was -2.76% (inactive).

For the compound `CC1(C)C2CCC1(C)C(OC(=O)c1ccc(O)cc1)C2` (stereo unspecified), the “activity change, negative = inhibition” value is -15% (inactive).

As for `Oc1ccc(-n2nnnc2SCc2c(F)cccc2Cl)cc1`, the “activity change, negative = inhibition” value was -7.53% (inactive).

With `Cc1ccc(NC(=O)c2cccnc2C(=O)Nc2ccc(C)cc2)cc1`, the “activity change, negative = inhibition” value is -17.7% (inactive).

With `Cc1cc(C)nc(N(C#N)CC(=O)Nc2ccccc2)n1`, the “activity change, negative = inhibition” value was -7.56% (inactive).

Take `Cc1oc2ncnc(N3CCCCC3)c2c1C(=O)N1CCN(c2cccc(Cl)c2)CC1`: the “activity change, negative = inhibition” value was -35.6% (inactive).

For the compound `O=C(Cn1c(-c2cccs2)cc2ccccc21)NCCc1ccc(Cl)cc1`, the “activity change, negative = inhibition” value was -13.2% (inactive).

Regarding `O=C(Nc1ccc(N2CCCC2=O)cc1)c1cncc(Br)c1`, the “activity change, negative = inhibition” value was 4.17% (inactive).

In the case of `COc1ccc(Cl)cc1NC(=O)CN(C)Cc1ccc(OC)c(OC)c1`, the Potency was 1.26 µM (active).

For the compound `COc1ccccc1/C=C/C=N/NC(=O)CN1CCN(Cc2ccccc2)CC1`, the “activity change, negative = inhibition” value was -5.42% (inactive).

`OCCn1c(-c2ccccc2)csc1=Nc1ccccc1`: the Potency is 56.2 µM (active).

Regarding `CCOc1ccc(N2C(=O)/C(=C/c3ccc(C)o3)N(C)C2=S)cc1`, the Potency was 35.5 µM (active).

For the compound `COn1c(=O)c(=O)n(OC)c2ccccc21`, the “activity change, negative = inhibition” value is -17.5% (inactive).

In the case of `CCCCn1c(CNC(=O)C23CC4CC(CC(C4)C2)C3)nnc1SCC(=O)Nc1ccc(C)cc1`, the “activity change, negative = inhibition” value was -34.3% (inactive).

On to `C=CCOc1cccc(CNn2cn[nH]c2=S)c1`, for which the Potency was 22.4 µM (active).

Turning to `CN(C(=O)CSc1nc2ccc(NC(=O)COc3ccccc3)cc2s1)c1ccccc1`, the “activity change, negative = inhibition” value was -15.6% (inactive).

For `COc1ccccc1-n1ccnc(SCC(=O)NC2CCCCC2)c1=O`, the Potency was 35.5 µM (active).

As for `Cc1cc(=O)n(CC(=O)Nc2cccc([N+](=O)[O-])c2)c(-n2nc(C)cc2C)n1`, the “activity change, negative = inhibition” value was -18.2% (inactive).

Take `COc1ccc(-c2nnc(SCC(=O)Nc3ccc(C(C)C)cc3)nc2-c2ccc(OC)c(OC)c2)cc1OC`: the “activity change, negative = inhibition” value is -8% (inactive).

Regarding `COC(=O)CC1=NN(c2ccccc2)C(=O)C1`, the “activity change, negative = inhibition” value is -19.2% (inactive).

On to `Cc1ccc(OCC(O)CN2CCN(CC(O)COc3ccc(C)cc3Cl)CC2)c(Cl)c1` (stereo unspecified), for which the “activity change, negative = inhibition” value was 4.49% (inactive).

Regarding `Oc1ccccc1-c1nc(/C=C/c2ccc(F)cc2)no1`, the “activity change, negative = inhibition” value was -4.81% (inactive).

For the compound `CCOC(=O)c1cnc(SCC(=O)Nc2ccccc2C(=O)OC)nc1N`, the “activity change, negative = inhibition” value is -14.7% (inactive).

Regarding `COc1ccc(N(CC(=O)NCCc2ccc(Cl)cc2)S(=O)(=O)c2c(C)nn(C)c2C)cc1`, the “activity change, negative = inhibition” value was -6.67% (inactive).

For the origin of these results see PubChem BioAssay AID504339 (National Center for Advancing Translational Sciences (NCATS), 2011).
